From PubChem BioAssay
PGK inhibitor: qHTS Assay to Find Inhibitors of Phosphoglycerate Kinase; hit rate 0.043% among 380,000; Potency, µM (series often up to 57.5 µM), without a hit: at the highest dose activity change, negative = inhibition, actives largely listed as inhibitors; PGK/GAPDH coupled, Kinase-Glo luminescence, 60 min; Phosphoglycerate kinase, glycosomal (Trypanosoma brucei brucei), P07378; further: on the % scale 0 is the no-effect control and ±100 the full control effect; nearly all actives have a fitted effect of over 60% in size
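Luminescent ATP detection (Kinase-Glo Plus) follows a 60-minute room-temperature incubation, with wells lacking PGK as controls. Buffer: 100 mM TEA (pH 7.6), 5 mM MgCl2, 0.01% Tween-20. Coupling enzyme GAPDH (100 nM final) supplies unstable 1,3-BPG in-well.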
Rango complex inh: qHTS Assay for Inhibitors of Rango (Ran-regulated importin-beta cargo) - Importin beta complex formation; Potency, µM (titrated, usually from 92.2 µM), inactives show at the highest dose inhibition of complex formation; Importin subunit beta-1 (Homo sapiens), Q14974; Rango CFP/YFP FRET sensor + importin beta, 45 min; hit rate 0.031% among 340,000; AID 540263, 2011; calls by dose curve;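 further: 0% = DMSO wells and 100% = buffer wells lacking importin beta; nearly all actives have a fitted effect of over 15% in size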
Target sequence (Q14974 whole entry, looked up): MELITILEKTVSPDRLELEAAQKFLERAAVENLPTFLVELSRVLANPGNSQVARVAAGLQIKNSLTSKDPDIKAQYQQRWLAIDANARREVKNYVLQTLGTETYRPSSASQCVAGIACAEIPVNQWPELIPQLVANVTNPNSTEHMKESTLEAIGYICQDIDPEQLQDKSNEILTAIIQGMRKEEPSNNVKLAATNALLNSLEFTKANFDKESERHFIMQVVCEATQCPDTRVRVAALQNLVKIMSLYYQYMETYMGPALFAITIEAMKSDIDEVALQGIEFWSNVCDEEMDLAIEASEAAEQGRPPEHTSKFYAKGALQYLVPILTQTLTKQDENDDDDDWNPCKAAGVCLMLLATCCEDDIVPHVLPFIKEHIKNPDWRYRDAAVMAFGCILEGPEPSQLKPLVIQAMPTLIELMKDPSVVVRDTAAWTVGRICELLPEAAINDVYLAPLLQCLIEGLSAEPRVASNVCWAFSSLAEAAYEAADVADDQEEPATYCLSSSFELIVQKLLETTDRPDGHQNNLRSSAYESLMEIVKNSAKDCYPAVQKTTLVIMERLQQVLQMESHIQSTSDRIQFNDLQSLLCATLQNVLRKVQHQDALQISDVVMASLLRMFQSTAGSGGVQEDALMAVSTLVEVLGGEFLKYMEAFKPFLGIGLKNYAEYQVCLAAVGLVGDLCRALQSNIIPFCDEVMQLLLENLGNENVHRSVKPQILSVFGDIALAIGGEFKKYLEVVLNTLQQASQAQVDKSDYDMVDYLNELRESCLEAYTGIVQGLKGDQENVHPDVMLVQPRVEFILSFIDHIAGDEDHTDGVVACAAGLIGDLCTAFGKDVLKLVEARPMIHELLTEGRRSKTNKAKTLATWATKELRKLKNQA
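FRET biosensor Rango (snurportin 1 IBB between N-terminal EYFP and C-terminal Cerulean), 50 nM in PBS/1 mM DTT/0.02% Tween-20/0.1% BSA, preincubated 5 min RT with compound; 0.125 microM importin beta added, 45 min RT, CFP/YFP FRET ratio read.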
PKM2 act: qHTS Assay for Activators of Human Muscle isoform 2 Pyruvate Kinase; hit rate 0.34% among 260,000; Pyruvate kinase PKM (Homo sapiens), P14618; purified PKM2, Kinase-Glo ATP luminescence, activation; response scale: 0% is enzyme alone, no compound; Potency, µM (doses to about 57.5 µM), for the others: at the top dose activation, most hits filed as activators; further: on the % scale 0 is the no-effect control and ±100 the full control effect; nearly all actives have a fitted effect of over 55% in size
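Kinase-Glo luminescence reports ATP generated from ADP (0.1 mM) and PEP (0.5 mM) by purified hPK-M2 after 1 h at room temperature, pH 7.2 imidazole buffer; intermediate enzyme activity allows detecting inhibitors and activators.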
Rango dissoc inh: qHTS Assay for Inhibitors of RanGTP induced Rango (Ran-regulated importin-beta cargo) - Importin beta complex dissociation; Potency, µM (highest dose often 46.1 µM), inactives show at the highest dose activity change, negative = inhibition; AID 540253, 2011; Snurportin-1 (Homo sapiens) + GTP-binding nuclear protein Ran (Homo sapiens) + Importin …; Biochemical FRET Rango-importin beta, RanGTP-induced dissociation; hit rate 0.071% among 340,000; calls by dose curve; further: % of control where 0% means no effect; nearly all actives have a fitted effect of over 45% in size
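Two FRET readings bracket the reaction: one 5 min after compound meets Rango–importin beta, another 45 min after RanGTP-RCC1 (0.6 uM Ran, 0.2 uM RCC1, 2 mM GTP) is added. Only the second defines inhibition.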
Tb PFK block: qHTS Assay to Find Inhibitors of T. brucei phosphofructokinase. T. brucei PFK, ADP-Glo luminescence. Potency, µM (doses to about 57.5 µM), without a hit: at the top dose activity, negative = inhibition, most hits filed as inhibitors. hit rate 0.17% among 330,000;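 further: 0% = uninhibited 1x PFK enzyme wells and -100% = no-enzyme wells; nearly all actives have a fitted effect of over 60% in size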
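Activity is normalized to no-enzyme wells (full inhibition) and 1.25 nM enzyme wells (no inhibition). Reaction: 0.5 mM F6P, 0.1 mM ATP, 45 min RT, ADP-Glo luminescence; concentration-response curves fitted and classed by quality.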
ELG1 DNA repair: qHTS screen for small molecules that inhibit ELG1-dependent DNA repair in human embryonic kidney (HEK293T) cells expressing luciferase-tagged ELG1; HEK293T ELG1-luciferase reporter, luminescence, 16 h; DNA damage induced by 5-fluorouridine; Potency, µM (top dose mostly 46.1 µM), inactives show top-dose activity change, negative = inhibition, most hits filed as inhibitors; hit rate 2.3% among 330,000; AID 504467, 2011; further: on the % scale 0 is the no-effect control and ±100 the full control effect; nearly all actives have a fitted effect of over 55% in size
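Cells (2,000 per well) received 5-fluorouridine plus test compound or DMSO and were incubated 16 hr at 37 °C, 5% CO2. Luciferase activity was read by luminescence 30 min after ONE-Glo addition; signal suppression marked inhibition of damage-induced ELG1 function.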
Starred values were filed as active, the others as inactive. An excerpt weighted towards active compounds, which were near 2.4% of everything screened. Unless noted, the call rests on the fitted dose curve; in most records, active means well fitted curve in the direction sought with a large enough effect; inconclusive means small, poorly fitted or top-dose-only effect, or another doubt; inactive means no such curve, though single readings can be large; an effect the other way counts as inactive or inconclusive. Potency means the concentration at half of the fitted maximal effect.

What do the screens show for `COc1ccc(-c2ccc(-c3cc(=O)oc4cc(OC)c(OC)c(OC)c34)cc2)cc1OC`?
PGK inhibitor: -12%; Rango complex inh: 4%; Rango dissoc inh: 0%; Tb PFK block: -2%; ELG1 DNA repair: 10µM*

How did COc1c(C)cc(Br)cc1C(=O)Nc1cccc(NC(=O)c2ccco2)c1 do in these assays?
PGK inhibitor: -1%; Rango complex inh: -4%; PKM2 act: -4%; Rango dissoc inh: 4%; Tb PFK block: -2%; ELG1 DNA repair: inconclusive

What do the screens show for `Cc1nnc(NC(=O)C2CCN(S(=O)(=O)c3ccc(F)c(F)c3)CC2)o1`?
PGK inhibitor: inactive; Rango complex inh: -2%; Rango dissoc inh: -16%; Tb PFK block: 1%; ELG1 DNA repair: 10%

How did O=C1CC(NS(=O)(=O)c2cccnc2)CN1c1cccc(F)c1 (stereo not given) do in these assays?
PGK inhibitor: 7%; Rango complex inh: 0%; Rango dissoc inh: 5%; Tb PFK block: -4%; ELG1 DNA repair: 0%

Results for C=CCn1c(Cc2ccccc2)nc2c(cnn2-c2ccccc2)c1=O ?
PGK inhibitor: inactive; Rango complex inh: 1%; Rango dissoc inh: -7%; Tb PFK block: -3%; ELG1 DNA repair: 21µM*

How did Cc1nnc(SC(C)C(=O)NC2CCCCC2)[nH]c1=O (stereo not given) do in these assays?
PGK inhibitor: -5%; Rango complex inh: 1%; Rango dissoc inh: 7%

Results for O=C(O)c1ccc(-n2nc(C(F)(F)F)c3c2CCCC3)cc1 ?
PGK inhibitor: -8%; Rango complex inh: 4%; PKM2 act: 4%; Rango dissoc inh: 0%; Tb PFK block: 0%; ELG1 DNA repair: 17%

What do the screens show for `CSc1cccc(NS(=O)(=O)c2ccc(F)cc2)c1`?
PGK inhibitor: -7%; Rango complex inh: 3%; PKM2 act: 7%; Rango dissoc inh: 0%; Tb PFK block: -3%; ELG1 DNA repair: -10%

Results for Cc1ccc(-c2nnc(Nc3ccccc3)c3ccccc23)cc1S(=O)(=O)NCC1CCCO1 (stereo not given) ?
PGK inhibitor: -2%; Rango complex inh: inconclusive; PKM2 act: 1%; Rango dissoc inh: 5%; Tb PFK block: -2%; ELG1 DNA repair: 21µM*

Results for c1ccc(CCn2c(SCc3ccccc3)nnc2-c2ccncc2)cc1 ?
PGK inhibitor: inactive; Rango complex inh: -5%; PKM2 act: 6%; Rango dissoc inh: 11%; Tb PFK block: 7%; ELG1 DNA repair: inconclusive

What do the screens show for `COc1ccccc1N1CCN(C(=O)c2cc3c(C)nc4ccccc4c3o2)CC1`?
PGK inhibitor: 2%; Rango complex inh: 3%; Rango dissoc inh: -4%; Tb PFK block: -2%; ELG1 DNA repair: 13µM*

What do the screens show for `CC(=O)N1CCc2cc(S(=O)(=O)NC(Cc3ccccc3)C(=O)Nc3cc(C)ccc3C)ccc21` (stereo not given)?
PGK inhibitor: -1%

What do the screens show for `COc1ccc(/C=C2\C(=O)c3ccccc3OC2c2ccccc2)cc1` (stereo not given)?
PGK inhibitor: -10%; Rango complex inh: -3%; PKM2 act: 0%; Rango dissoc inh: -11%; Tb PFK block: 1%; ELG1 DNA repair: 23µM*

What do the screens show for `CCCOc1ccc(NC(=O)CC2C(=O)N(c3cccc(OC)c3)C(=O)N2Cc2cccs2)cc1` (stereo not given)?
PGK inhibitor: 1%

How did Cc1nc(N2CCC(C)CC2)c2c(C)c(C(=O)Nc3ccccc3C(F)(F)F)sc2n1 do in these assays?
PGK inhibitor: inactive; Rango complex inh: 4%; PKM2 act: -3%; Rango dissoc inh: -6%; Tb PFK block: 1%; ELG1 DNA repair: 15µM*

Results for COc1cc(OC)c(OC)cc1/C=N/NC(=S)NCC1CCCO1 (stereo not given) ?
PGK inhibitor: -5%; Rango complex inh: 2%; PKM2 act: -1%; Rango dissoc inh: -3%; Tb PFK block: 0%; ELG1 DNA repair: 18µM*

How did COc1cc(OC)cc(C(=O)Nc2nnc(-c3cccnc3)o2)c1 do in these assays?
PGK inhibitor: 0%; Rango complex inh: 4%; PKM2 act: 1%; Rango dissoc inh: -7%; Tb PFK block: 1%; ELG1 DNA repair: inconclusive

Results for O=C(Nc1ccccc1)c1ccc(NC2CCCCC2)c(S(=O)(=O)N2CCOCC2)c1 ?
PGK inhibitor: -10%; Rango complex inh: 2%; PKM2 act: 0%; Rango dissoc inh: 35%; Tb PFK block: 0%; ELG1 DNA repair: 15µM*

How did COc1ccccc1N1CCN(C(=O)c2cccc(S(=O)(=O)N3CCCCCC3)c2)CC1 do in these assays?
PGK inhibitor: -5%; Rango complex inh: -3%; Rango dissoc inh: -16%; Tb PFK block: 0%; ELG1 DNA repair: 13µM*

Results for COc1ccc(Cn2nnnc2CN(Cc2cc3cccc(C)c3[nH]c2=O)C2CCCC2)cc1 ?
PGK inhibitor: 2%; Rango complex inh: 1%; PKM2 act: 1%; Rango dissoc inh: -7%; Tb PFK block: -1%; ELG1 DNA repair: inconclusive

What do the screens show for `O=C(COC(=O)c1cccs1)Nc1ccccc1C(F)(F)F`?
PGK inhibitor: -7%; Rango complex inh: 0%; PKM2 act: 17%; Rango dissoc inh: -12%; Tb PFK block: 5%; ELG1 DNA repair: -8%

How did Cc1ccc(S(=O)(=O)Cc2ccc(C(=O)N3CCN(c4ccc(F)cc4)CC3)o2)cc1 do in these assays?
PGK inhibitor: -6%; Rango complex inh: -3%; PKM2 act: -3%; Rango dissoc inh: 25%; Tb PFK block: -4%; ELG1 DNA repair: 23µM*

What do the screens show for `CCc1ccc2[nH]c3nc(SCCN4CCOCC4)nnc3c2c1`?
PGK inhibitor: -1%; Rango complex inh: 0%; PKM2 act: -3%; Rango dissoc inh: 31%; Tb PFK block: -7%; ELG1 DNA repair: 26µM*

What do the screens show for `O=C(CSc1nnc(-c2ccco2)o1)N1c2ccccc2CCc2ccccc21`?
PGK inhibitor: inactive; Rango complex inh: 0%; PKM2 act: -6%; Rango dissoc inh: -6%; Tb PFK block: -7%; ELG1 DNA repair: 12µM*

What do the screens show for `CCOC(=O)c1ccc(N2C(=O)c3[nH]nc(-c4ccccc4)c3C2c2ccc(CC)cc2)cc1` (stereo not given)?
PGK inhibitor: -7%
